From PubChem BioAssay (Tox21)
Results filed as inconclusive are left out. Active and inactive are the calls of the source. Unless noted, calls come from the whole dose curve; as a rule, active = well fitted curve in the direction sought with a large enough effect in the repeat runs; inconclusive = weak or mixed curves; inactive = no such curve, though single readings can be large; an effect the other way counts as inactive or inconclusive.

Experiments:
[1] = biological target: Progesterone receptor (Homo sapiens) (UniProt P06401); assay: qHTS assay to identify small molecule agonists of the progesterone receptor (PR) signaling pathway (AID 1346784; calls by dose curve; note: nearly all actives have a fitted effect of over 30% in size)
How it was run: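 PR-UAS-bla HEK 293T cells carrying a UAS-driven beta-lactamase reporter were seeded in medium with 2% charcoal-stripped FBS, preincubated 6 hr at 37C, then exposed to compounds in DMSO for 16 hr; agonism was read by LiveBLAzer B/G FRET fluorescence.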

[2] = biological target: Progesterone receptor (Homo sapiens) (UniProt P06401); assay: qHTS assay to identify small molecule antagonists of the progesterone receptor (PR) signaling pathway (AID 1346795; active = well fitted inhibition curve with a large enough effect in the signal ratio in the repeat runs, not every such curve was filed as active; the % refers to the signal ratio)
How it was run: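 PR-UAS-bla HEK293T cells carrying a UAS-driven beta-lactamase reporter were plated in medium with 2% charcoal-stripped FBS and rested 6 hr at 37C. Compounds were added with 1 nM R5020 (final) for 16 hr, then FRET substrate loaded 2 hr at room temperature.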

[3] = qHTS assay to identify small molecule antagonists of the progesterone receptor (PR) signaling pathway - cell viability counter screen (AID 1346798); note: nearly all actives have a fitted effect of over 50% in size; note: potency is the fitted concentration of half-maximal effect; for activity change, negative = cytotoxicity: series mostly up to about 92 µM
How it was run: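 PR-UAS-bla HEK293T cells in medium with 2% charcoal-stripped FBS were treated with compounds plus R5020 for 16 hr at 37C. Cell viability was then read by CellTiter-Glo luminescence after 30 min at room temperature in the same wells.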

[4] = qHTS assay to identify small molecule agonists of the progesterone receptor (PR) signaling pathway - cell viability counter screen (AID 1346799; calls by dose curve; note: nearly all actives have a fitted effect of over 45% in size; note: potency is the fitted concentration of half-maximal effect)
How it was run: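 PR-UAS-bla HEK293T cells, 3,000 per well in medium with 2% charcoal-stripped FBS, were preincubated 6 hr at 37C, then exposed to compounds for 16 hr; viability was read as CellTiter-Glo luminescence after 30 min at room temperature.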

[5] = qHTS assay to identify small molecule agonists of the TGF-beta/Smad signaling pathway - cell viability counter screen (AID 1346829); note: top concentration of the series differs between compounds; nearly all actives have a fitted effect of over 45% in size
How it was run: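 In parallel with the Smad reporter read, viability of HEK 293T cells stably carrying SBE-bla is quantified by ATP luminescence following 5 hr compound treatment.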

[6] = qHTS assay to identify small molecule agonists of the TGF-beta/Smad signaling pathway (AID 1346859; active = well fitted activation curve with a large enough effect in the signal ratio in the repeat runs, not every such curve was filed as active; the % refers to the signal ratio; note: series mostly up to about 77 µM)
How it was run: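 HEK 293T cells stably carrying a beta-lactamase reporter driven by the Smad binding element were seeded overnight, exposed to DMSO-dissolved compounds for 5 hr at 37 C, 5% CO2, then loaded with FRET substrate for 2 hr at room temperature.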

[7] = Caspase-3/7 induction in CHO-K1 cells by small molecules, qHTS cell viability counter screen (AID 1346979); note: nearly all actives have a fitted effect of over 35% in size
How it was run: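 Wild-type CHO-K1 cells were seeded at 1,500 per well, rested 5hr at 37 C, then exposed to compounds in DMSO. After 16hr, CellTiter-Fluor reagent was added and fluorescence read 1hr later as the viability measure.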

[8] = Caspase-3/7 induction in CHO-K1 cells by small molecules, qHTS assay (AID 1346980); note: nearly all actives have a fitted effect of over 15% in size
How it was run: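 Wild-type CHO-K1 cells exposed to compounds for 17hr at 37 C, 5% CO2. Caspase-3/7 activity then measured by Caspase-Glo 3/7 luminescence after 30min at room temperature.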

[9] = Caspase-3/7 induction in HepG2 cells by small molecules, qHTS cell viability counter screen (AID 1346981); note: series mostly up to about 92 µM; nearly all actives have a fitted effect of over 30% in size
How it was run: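 Cell viability is measured as a cytotoxicity counter screen alongside the Caspase-Glo 3/7 readout in identical wells. Wild-type HepG2 cells are treated with test compounds for 16 hr at 37 C before CellTiter-Fluor addition and a 1-hr incubation.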

[10] = biological target: Nuclear receptor subfamily 1 group I member 2 (Homo sapiens) (UniProt O75469); assay: Human pregnane X receptor (PXR) small molecule agonists, qHTS assay (AID 1346982); note: nearly all actives have a fitted effect of over 35% in size; note: potency is the fitted concentration of half-maximal effect
How it was run: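 Cells: HepG2 stably carrying PXR-Luc. Medium held 5% charcoal-stripped FBS. Compounds in DMSO added after 5 hr plating, incubated 24 hr, then luminescence quantified with ONE-Glo.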

[11] = biological target: Cytochrome P450 2D6 (Homo sapiens) (UniProt P10635); assay: Cytochrome P450 Family 2 Subfamily D Member 6 (CYP2D6) small molecule antagonists: luciferase reporter qHTS assay (AID 1671196); note: nearly all actives have a fitted effect of over 50% in size; note: potency is the fitted concentration of half-maximal effect; for activity change, negative = inhibition: series mostly up to about 120 µM
How it was run: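 Enzyme and proluciferin substrate were first combined with test chemical for 10 min at room temperature. Adding NADPH regeneration solution started a 1 h reaction, stopped with luciferin detection reagent and read by luminescence 20 min later.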

[12] = biological target: Cytochrome P450 2C19 (Homo sapiens) (UniProt P33261); assay: Cytochrome P450 Family 2 Subfamily C Member 19 (CYP2C19) small molecule antagonists: luciferase reporter qHTS assay (AID 1671197); note: nearly all actives have a fitted effect of over 65% in size; note: potency is the fitted concentration of half-maximal effect; for activity change, negative = inhibition: series mostly up to about 120 µM
How it was run: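 Compounds were tested on CYP2C19 activity via proluciferin conversion to luciferin. The 37C, 1 h reaction followed NADPH addition; detection reagent stopped it.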

[13] = biological target: Thyrotropin-releasing hormone receptor (Homo sapiens) (UniProt P34981); assay: qHTS assay to identify small molecule antagonists of the thyrotropin-releasing hormone receptor (TRHR) signaling pathway (AID 1346877; active = well fitted inhibition curve with a large enough effect in the repeat runs, not every such curve was filed as active; note: series mostly up to about 51 µM)
How it was run: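 Antagonism is measured as suppression of the calcium response to 1 nM TRH in TRHR-HEK293 cells that have been dye-loaded for 2 h at 37 °C after overnight plating. Each compound is tested at 15 concentrations in triplicate.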

[14] = biological target: Thyrotropin-releasing hormone receptor (Homo sapiens) (UniProt P34981); assay: qHTS assay to identify small molecule agonists of the thyrotropin-releasing hormone receptor (TRHR) signaling pathway (AID 1346891; calls by dose curve; note: series mostly up to about 58 µM)
How it was run: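 TRHR-expressing HEK293 cells were plated 18 h at 37 °C/5% CO2, loaded with calcium dye 2 h at 37 °C, then given compound in DMSO; fluorescence was read kinetically for 3 min at 1 s intervals.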

[15] = Human pregnane X receptor (PXR) small molecule agonists, qHTS cell viability counter screen (AID 1346977); note: nearly all actives have a fitted effect of over 50% in size
How it was run: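 PXR-Luc HepG2 cells in medium with 5% charcoal-stripped FBS were pre-incubated 5hr, then exposed to compounds for 24hr at 37C. Viability was read in the same wells by CellTiter-Fluor fluorescence, reagent added after 23hr with a 1hr incubation.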

[16] = Caspase-3/7 induction in HepG2 cells by small molecules, qHTS assay (AID 1346978); note: nearly all actives have a fitted effect of over 15% in size
How it was run: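 Wild-type HepG2 cells, 2,000/well, settled 5 hr at 37 C and 5% CO2, then compound-treated for 17 hr; caspase-3/7 activity read by luminescent Caspase-Glo 3/7 after 30 min at room temperature.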

[17] = biological target: Nuclear receptor subfamily 1 group I member 2 (Rattus norvegicus) (UniProt Q9R1A7); assay: Rat pregnane X receptor (rPXR) activation by small molecules, qHTS assay (AID 1346983); details: rPXR luciferase reporter cells, One-Glo luminescence, 24 h; max activation: stronger effect = higher value; note: nearly all actives have a fitted effect of over 20% in size
How it was run: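 Cell-based rPXR activation assay: rPXR cells, 2,000 per well, rested 5hr at 37 C, then exposed to compounds in DMSO for 24 hr at 37 C. Luciferase activity read by One-Glo luminescence after 30 min at room temperature.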

[18] = biological target: Nuclear receptor subfamily 1 group I member 2 (Homo sapiens) (UniProt O75469); assay: CYP3A4 induction through human pregnane X receptor (PXR) by small molecules, qHTS assay (AID 1346984); note: nearly all actives have a fitted effect of over 40% in size
How it was run: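 Quantitative HTS in DPX-2 cells, i.e. HepG2 transfected with PXR response element and CYP3A4-promoter luciferase. Compounds in DMSO incubated 24hr at 37C; then P450-Glo CYP3A4 substrate, 3uM final, 3hr; One-Glo luminescence.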

[19] = biological target: Nuclear receptor subfamily 1 group I member 2 (Homo sapiens) (UniProt O75469); assay: Human pregnane X receptor (PXR) activation by small molecules, qHTS assay (AID 1346985); note: nearly all actives have a fitted effect of over 40% in size
How it was run: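 DPX-2 cells (HepG2 co-transfected with a PXR response element and a CYP3A4-promoter luciferase construct) were seeded at 2,000 per well, rested 5 hr at 37C, then exposed to DMSO-dissolved compounds for 24 hr. Activation was read as luciferase luminescence.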

[20] = qHTS assay to identify small molecule antagonists of the TGF-beta/Smad signaling pathway - cell viability counter screen (AID 1346824); note: nearly all actives have a fitted effect of over 50% in size
How it was run: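 SBE-bla HEK 293T cells, incubated overnight, then compound plus 0.25 ng/mL TGF-beta1 (stock added) for 5 hr at 37 C. Viability was read in the same wells by CellTiter-Glo luminescence after 30 min at room temperature.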
% is set by controls: 0 for no effect and ±100 for the full control effect.

Sequence of Thyrotropin-releasing hormone receptor (Homo sapiens) (P34981 whole entry, looked up): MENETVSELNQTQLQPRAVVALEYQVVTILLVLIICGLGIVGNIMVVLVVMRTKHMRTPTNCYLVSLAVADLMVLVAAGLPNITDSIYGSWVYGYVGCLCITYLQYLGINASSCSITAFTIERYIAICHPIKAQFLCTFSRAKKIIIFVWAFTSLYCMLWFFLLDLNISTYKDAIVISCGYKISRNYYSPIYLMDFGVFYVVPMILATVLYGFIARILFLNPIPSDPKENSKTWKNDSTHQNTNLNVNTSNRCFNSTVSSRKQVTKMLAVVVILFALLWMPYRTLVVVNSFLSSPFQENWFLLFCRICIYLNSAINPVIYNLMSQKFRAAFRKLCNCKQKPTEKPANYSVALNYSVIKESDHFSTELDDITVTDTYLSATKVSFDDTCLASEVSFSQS
Sequence of Progesterone receptor (Homo sapiens) (P06401 whole entry, looked up): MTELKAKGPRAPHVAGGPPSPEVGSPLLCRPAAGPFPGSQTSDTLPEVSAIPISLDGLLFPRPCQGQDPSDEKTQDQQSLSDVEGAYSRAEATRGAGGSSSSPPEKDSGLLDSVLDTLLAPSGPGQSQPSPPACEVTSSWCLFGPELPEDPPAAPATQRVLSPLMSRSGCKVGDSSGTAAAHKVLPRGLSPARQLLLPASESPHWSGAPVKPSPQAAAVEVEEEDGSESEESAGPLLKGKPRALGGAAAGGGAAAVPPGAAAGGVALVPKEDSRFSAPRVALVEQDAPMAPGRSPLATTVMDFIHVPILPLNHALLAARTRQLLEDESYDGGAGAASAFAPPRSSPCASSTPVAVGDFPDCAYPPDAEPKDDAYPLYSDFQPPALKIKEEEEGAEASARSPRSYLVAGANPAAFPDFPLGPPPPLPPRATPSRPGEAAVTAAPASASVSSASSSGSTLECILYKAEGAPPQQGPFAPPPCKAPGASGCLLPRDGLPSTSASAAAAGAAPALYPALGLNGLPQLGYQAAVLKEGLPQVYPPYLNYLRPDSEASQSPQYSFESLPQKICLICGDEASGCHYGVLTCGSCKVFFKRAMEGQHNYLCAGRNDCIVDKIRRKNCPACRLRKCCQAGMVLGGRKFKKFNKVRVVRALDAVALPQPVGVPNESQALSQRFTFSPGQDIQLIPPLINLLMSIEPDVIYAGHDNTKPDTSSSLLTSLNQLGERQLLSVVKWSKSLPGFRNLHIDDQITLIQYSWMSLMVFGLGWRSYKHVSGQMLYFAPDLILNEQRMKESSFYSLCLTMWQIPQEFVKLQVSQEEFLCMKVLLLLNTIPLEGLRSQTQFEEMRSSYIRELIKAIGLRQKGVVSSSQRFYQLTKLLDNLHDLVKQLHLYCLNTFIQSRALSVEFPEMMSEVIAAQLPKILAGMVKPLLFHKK
Sequence of Nuclear receptor subfamily 1 group I member 2 (Rattus norvegicus) (Q9R1A7 whole entry, looked up): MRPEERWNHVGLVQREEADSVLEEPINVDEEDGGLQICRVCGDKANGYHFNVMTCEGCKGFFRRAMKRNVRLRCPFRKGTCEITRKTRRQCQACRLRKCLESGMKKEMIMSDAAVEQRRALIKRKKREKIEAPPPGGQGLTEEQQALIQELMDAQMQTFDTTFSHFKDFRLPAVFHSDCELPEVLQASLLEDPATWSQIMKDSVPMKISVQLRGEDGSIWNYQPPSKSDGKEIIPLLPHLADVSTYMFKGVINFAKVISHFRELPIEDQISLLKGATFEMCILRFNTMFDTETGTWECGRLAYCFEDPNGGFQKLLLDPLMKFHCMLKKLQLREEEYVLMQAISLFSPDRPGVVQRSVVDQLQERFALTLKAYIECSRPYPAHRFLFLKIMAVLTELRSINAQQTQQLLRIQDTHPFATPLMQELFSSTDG
Sequence of Cytochrome P450 2C19 (Homo sapiens) (P33261 whole entry, looked up): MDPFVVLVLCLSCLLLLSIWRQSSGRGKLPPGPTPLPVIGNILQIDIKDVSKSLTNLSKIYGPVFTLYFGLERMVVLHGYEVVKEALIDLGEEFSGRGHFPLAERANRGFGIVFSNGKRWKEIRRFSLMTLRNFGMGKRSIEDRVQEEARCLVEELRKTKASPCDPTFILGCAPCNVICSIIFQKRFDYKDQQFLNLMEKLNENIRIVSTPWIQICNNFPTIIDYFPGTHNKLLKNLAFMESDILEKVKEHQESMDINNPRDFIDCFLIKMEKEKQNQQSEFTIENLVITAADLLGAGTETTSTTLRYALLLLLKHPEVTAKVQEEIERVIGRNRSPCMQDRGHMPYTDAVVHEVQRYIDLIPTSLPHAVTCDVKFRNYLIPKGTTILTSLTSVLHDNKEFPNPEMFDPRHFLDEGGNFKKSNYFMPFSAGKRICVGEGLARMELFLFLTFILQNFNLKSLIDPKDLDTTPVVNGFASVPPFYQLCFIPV
Sequence of Nuclear receptor subfamily 1 group I member 2 (Homo sapiens) (O75469 whole entry, looked up): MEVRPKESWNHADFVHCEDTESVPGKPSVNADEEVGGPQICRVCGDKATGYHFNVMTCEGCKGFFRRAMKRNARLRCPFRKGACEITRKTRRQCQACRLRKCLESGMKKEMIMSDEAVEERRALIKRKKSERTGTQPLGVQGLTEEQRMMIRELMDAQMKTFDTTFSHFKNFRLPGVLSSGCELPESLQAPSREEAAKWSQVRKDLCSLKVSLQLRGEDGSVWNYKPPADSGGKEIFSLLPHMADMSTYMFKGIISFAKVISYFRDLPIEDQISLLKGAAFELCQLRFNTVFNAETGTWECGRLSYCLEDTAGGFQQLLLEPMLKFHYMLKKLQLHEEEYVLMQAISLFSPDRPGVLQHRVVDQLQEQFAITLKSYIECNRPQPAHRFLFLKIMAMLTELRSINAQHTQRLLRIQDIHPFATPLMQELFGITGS
Sequence of Cytochrome P450 2D6 (Homo sapiens) (P10635 whole entry, looked up): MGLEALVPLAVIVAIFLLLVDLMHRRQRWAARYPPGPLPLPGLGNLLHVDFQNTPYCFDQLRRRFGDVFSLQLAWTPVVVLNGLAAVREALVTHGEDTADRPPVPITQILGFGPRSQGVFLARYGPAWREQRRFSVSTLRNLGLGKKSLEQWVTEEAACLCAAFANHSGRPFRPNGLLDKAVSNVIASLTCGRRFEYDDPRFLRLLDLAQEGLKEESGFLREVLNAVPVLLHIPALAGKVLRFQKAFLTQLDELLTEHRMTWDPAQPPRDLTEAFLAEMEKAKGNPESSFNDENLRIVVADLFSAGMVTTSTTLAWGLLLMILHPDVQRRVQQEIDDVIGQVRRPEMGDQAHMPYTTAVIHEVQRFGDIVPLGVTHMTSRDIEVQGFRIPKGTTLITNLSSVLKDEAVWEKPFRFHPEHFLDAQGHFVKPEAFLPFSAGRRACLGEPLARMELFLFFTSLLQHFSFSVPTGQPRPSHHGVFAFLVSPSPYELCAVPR

N#CCCCC(C#N)CCC#N (stereo not given)
inactive: Potency [1] | Potency [2] | Potency [3] | Potency [4] | outcome [5] | outcome [6] | Potency [7] | Potency [8] | Potency [9] | Potency [10] | Potency [11] | Potency [12]

CCCC(=O)OCCC(C)C
inactive: Potency [1] | Potency [2] | Potency [3] | Potency [4] | outcome [5] | outcome [6] | outcome [13] | outcome [14] | Potency [15] | Potency [16] | Potency [7] | Potency [8] | Potency [9] | Potency [10] | Potency [11] | Potency [12]

O=C(OC1C[C@H]2CC[C@@H](C1)[N+]21CCCC1)C(O)(c1ccccc1)c1ccccc1 (stereo not given in full)
inactive: Potency [1] | Potency [2] | Potency [3] | Potency [4] | outcome [5] | outcome [6] | outcome [13] | outcome [14] | Potency [15] | Potency [16] | Potency [8] | Potency [9] | Potency [10] | max activation [17] -1.51% | Potency [18] | Potency [19]
active: Potency [11] 4.9 µM

CCCCCCCCNC
active: Potency [12] 22.4 µM
inactive: Potency [1] | Potency [2] | Potency [3] | Potency [4] | outcome [5] | outcome [6] | outcome [13] | outcome [14] | Potency [15] | Potency [16] | Potency [7] | Potency [10]

O=C(O)c1cc(C(=O)O)cc([N+](=O)[O-])c1
inactive: Potency [1] | Potency [2] | Potency [3] | Potency [4] | outcome [5] | outcome [6] | outcome [13] | outcome [14] | Potency [15] | Potency [16] | Potency [7] | Potency [10] | Potency [11] | Potency [12]

COC=O
inactive: activation [1] 0.0776% [at 8.39 µM] | activity change, negative = inhibition [2] -3.19% [at 8.39 µM] | activity change, negative = cytotoxicity [3] 0.308% [at 8.39 µM] | activity change, negative = cytotoxicity [4] 7.63% [at 8.39 µM] | activity change, negative = cytotoxicity [5] 8.3% [at 6.97 µM] | activation [6] -0.257% [at 6.97 µM] | activity, negative = inhibition [13] 1.15% [at 4.65 µM] | activation [14] -1.05% [at 5.23 µM] | activity change, negative = cytotoxicity [15] 3.92% [at 8.39 µM] | activity change, negative = cytotoxicity [7] 2.52% [at 8.39 µM] | caspase-3/7 activation [8] -0.739% [at 8.39 µM] | activity change, negative = cytotoxicity [9] 7.73% [at 8.39 µM] | activation [10] -0.203% [at 8.39 µM] | activity change, negative = inhibition [12] 14.6% [at 10.5 µM]

COc1cc(C)c(Cc2cnc(N)nc2N)cc1OC
inactive: Potency [1] | Potency [2] | Potency [3] | outcome [20] | outcome [5] | outcome [6] | outcome [13] | outcome [14] | Potency [15] | Potency [16] | Potency [7] | Potency [8] | Potency [9] | Potency [10] | max activation [17] -0.291% | Potency [18] | Potency [19] | Potency [11] | Potency [12]

CCC(C(=O)O)c1ccc(N2Cc3ccccc3C2=O)cc1 (stereo not given)
inactive: Potency [1] | Potency [2] | Potency [3] | Potency [4] | outcome [20] | outcome [5] | outcome [13] | outcome [14] | Potency [16] | Potency [8]
active: Potency [10] 4.73 µM | Potency [11] 15.5 µM | Potency [12] 21.9 µM

C=CC(=O)OCCCCCCCCCC
inactive: Potency [1] | Potency [2] | Potency [3] | Potency [4] | outcome [5] | outcome [13] | outcome [14] | Potency [16] | Potency [7] | Potency [8] | Potency [9] | Potency [10] | Potency [11] | Potency [12]

CC(C(=O)O)c1ccc2c(c1)Cc1cccnc1O2 (stereo not given)
inactive: Potency [1] | Potency [2] | Potency [3] | Potency [4] | outcome [5] | outcome [13] | outcome [14] | Potency [15] | Potency [16] | Potency [7] | Potency [8] | max activation [17] -0.373% | Potency [12]

S=c1[nH][nH]c(=S)s1
inactive: Potency [1] | Potency [2] | Potency [3] | Potency [4] | outcome [5] | outcome [6] | outcome [13] | outcome [14] | Potency [16] | Potency [10]
active: Potency [12] 22.4 µM

CC/C=C/CCO
active: Potency [3] 31.2 µM | Potency [4] 19.7 µM
inactive: Potency [1] | Potency [2] | outcome [5] | outcome [6] | outcome [13] | outcome [14] | Potency [15] | Potency [16] | Potency [7] | Potency [8] | Potency [10] | Potency [12]
